Among the test systems are SK-MEL-2 melanoma; EKVX NSCLC; SN12C renal; UO-31 renal; TK-10 renal; ACHN renal; CCRF-CEM leukemia; MOLT-4 leukemia; SR leukemia; A498 renal.
What all share (assay): NCI-60 one-dose screen, 48 h (100 = growth as untreated, 0 = no growth, -100 = all killed)
Common to all, as to conditions: 10 µM unless noted

This is part of a sample that, as a whole, favours compounds with a hit. Of some 83,000 tested, about 20% had one in any assay.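 Percent growth is the endpoint: 0 to 100 indicates growth inhibition (40 means 60% inhibition), 0 means no net growth, and negative values indicate cell death.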 Values without a mark were called inactive. Active and inactive are the calls of the source. Rule for the calls: active = growth percent below 10; inactive = the rest.

`COc1ccc(C2CC(c3ccc(OC)cc3O)=NN2c2ccc(S(N)(=O)=O)cc2)cc1` (configuration not stated): the growth in the experiment with SK-MEL-2 melanoma is 58.7%; with EKVX NSCLC it was 20.9%; in the experiment with SN12C renal, 54.2%; in the experiment with UO-31 renal, 27.6%; with TK-10 renal, 43.9%; with ACHN renal, 29.1%. In addition, the growth in the experiment on CCRF-CEM leukemia is 13.5%; with MOLT-4 leukemia, 4.82% (active); with SR leukemia it was 8.1% (active).
As for `COc1ccc(C2N(c3cc(OC)c(OC)c(OC)c3)C(=O)C2(F)F)cc1F` (configuration not stated), the growth was 84.6% with SK-MEL-2 melanoma; 77.7% in the experiment on EKVX NSCLC; 54.9% in the experiment with SN12C renal; 53.5% with UO-31 renal; 106% in the experiment with TK-10 renal; 60.8% in the experiment with ACHN renal. The growth in the experiment on CCRF-CEM leukemia is 13%; with MOLT-4 leukemia, 18.7%; in the experiment with SR leukemia, 18.7%.
Consider `CC(C)NS(=O)(=O)c1cccc(-c2ccc3c4c(n(CCCN(C)C)c(=O)c3c2)-c2ccccc2C4=O)c1`, for which the growth in the experiment on SK-MEL-2 melanoma was 101%; in the experiment on EKVX NSCLC, 105%; with SN12C renal, 97.2%; in the experiment with UO-31 renal it was 91%; in the experiment with TK-10 renal it was 114%; in the experiment on ACHN renal it was 82.4%. The growth with CCRF-CEM leukemia was 1.51% (active); in the experiment on MOLT-4 leukemia, 68.2%; with SR leukemia it was -27% (active).
Take `O=C1Nc2ccccc2C12C=C(c1ccccc1)Nc1c2c(-c2ccccc2)nn1-c1ccccc1` (configuration not stated): the growth with SK-MEL-2 melanoma was 80.1%; with EKVX NSCLC, 53.2%; with SN12C renal it was 76.5%; in the experiment with UO-31 renal, 62.9%; in the experiment with TK-10 renal it was 87.8%; with ACHN renal it was 60.4%. For the same compound, the growth in the experiment on CCRF-CEM leukemia was 25.9%; in the experiment with MOLT-4 leukemia, 16.4%; with SR leukemia, 38%.
With `C=C1C(=O)O[C@H]2[C@H]1CC/C(COC(=O)c1cccnc1)=C\CC[C@@]1(C)O[C@@H]21`, the growth with SK-MEL-2 melanoma was 88.3%; in the experiment on EKVX NSCLC it was 71.8%; with SN12C renal, 51.8%; in the experiment on UO-31 renal, 69.9%; with TK-10 renal it was 63.1%; with ACHN renal it was 45.2%. For the same compound, the growth with CCRF-CEM leukemia was 3.51% (active); in the experiment with MOLT-4 leukemia, 71.5%; with SR leukemia it was 21%.
With `Cc1cccc2nc3c(n12)C(=O)C(=O)c1ccccc1-3`, the growth in the experiment with SK-MEL-2 melanoma is 81.2%; in the experiment with EKVX NSCLC it was 64.1%; in the experiment with SN12C renal, 37.1%; with UO-31 renal, 55.8%; with TK-10 renal, 125%; in the experiment with ACHN renal it was 69.4%. The growth in the experiment with CCRF-CEM leukemia was 91.9%; with MOLT-4 leukemia, 81.1%; with SR leukemia, 88.2%.
Consider `Oc1ccccc1-c1nc2c3ccccc3c3ccccc3c2o1`, for which the growth in the experiment on SK-MEL-2 melanoma is 110%; in the experiment with EKVX NSCLC it was 78.8%; with SN12C renal, 83%; in the experiment on UO-31 renal, 61%; with TK-10 renal, 162%; with ACHN renal, 91.1%. Further, the values for the growth with CCRF-CEM leukemia, in the experiment on MOLT-4 leukemia and in the experiment with SR leukemia were 82.1%, 95.3% and 73.7%, respectively.
Regarding `CCCCc1n(Cc2ccc3ccccc3c2)c2ccccc2[n+]1Cc1ccc2ccccc2c1`, the growth in the experiment on SK-MEL-2 melanoma was -73.5% (active); in the experiment with EKVX NSCLC it was -84.6% (active); in the experiment on SN12C renal it was -92.3% (active); with UO-31 renal, -90.3% (active); with TK-10 renal, -87.1% (active); in the experiment with ACHN renal it was -91.4% (active). Further, the growth in the experiment on CCRF-CEM leukemia was -48.2% (active); in the experiment on MOLT-4 leukemia, -60.9% (active); in the experiment with SR leukemia, -54.1% (active).
For the compound `CC[C@H](Nc1ncnc2nc[nH]c12)c1nc2cccc(CC(=O)c3ccc(C(=O)NO)cc3)c2c(=O)n1-c1ccccc1`, the growth was 77.5% in the experiment on SK-MEL-2 melanoma; 90.6% in the experiment with EKVX NSCLC; 84% in the experiment with SN12C renal; 87.4% in the experiment on UO-31 renal; 88.1% in the experiment on TK-10 renal; 74% in the experiment with A498 renal. For the same compound, the growth in the experiment with CCRF-CEM leukemia was 90.1%; in the experiment on MOLT-4 leukemia, 66.8%; in the experiment with SR leukemia it was 67.6%.
With `NC[C@@H]1CCN(c2cc3c(cc2F)c(=O)n(N)c(=O)n3Cc2ccc(-c3ccccc3)cc2)C1`, the growth in the experiment on SK-MEL-2 melanoma was 94.4%; in the experiment with EKVX NSCLC, 85.3%; with SN12C renal, 87.3%; with UO-31 renal, 69.7%; in the experiment with TK-10 renal, 94.7%; with A498 renal, 90.3%. Also, the growth in the experiment on CCRF-CEM leukemia was 55.4%; in the experiment on MOLT-4 leukemia it was 50.4%; in the experiment with SR leukemia, -26.7% (active).
As for `COC(=O)c1oc2c(C(=O)/C=C/c3ccc(OC)cc3)c(OCCCN3CCCCC3)ccc2c1C`, the growth was 53.5% in the experiment with SK-MEL-2 melanoma; 28% in the experiment on EKVX NSCLC; 22.5% in the experiment on SN12C renal; 12.2% with UO-31 renal; 35.2% in the experiment with TK-10 renal; 83.6% in the experiment with A498 renal. Also, the growth was -46.2% (active) with CCRF-CEM leukemia, -31.4% (active) in the experiment on MOLT-4 leukemia and -31% (active) in the experiment on SR leukemia.
`O=C(CCCCCCCCC(=O)Nc1cccc(C2=NCCN2)c1)Nc1cccc(C2=NCCN2)c1`: the growth in the experiment with SK-MEL-2 melanoma is 99.8%; with EKVX NSCLC, 105%; with SN12C renal it was 81.6%; in the experiment with UO-31 renal, 96.3%; in the experiment on TK-10 renal, 92.4%; in the experiment with A498 renal it was 93.5%. Besides, the growth was 98% in the experiment on CCRF-CEM leukemia, 89.4% with MOLT-4 leukemia and 65.5% in the experiment with SR leukemia.
For `C=C1C(=O)O[C@H]2[C@H]1CC/C(COC(=O)NCC(=O)Nc1ccc(OC)c(C(N)=O)c1O)=C\CC[C@@]1(C)O[C@@H]21`, the growth with SK-MEL-2 melanoma is 77.5%; in the experiment with EKVX NSCLC, 85.1%; in the experiment on SN12C renal it was 37.9%; in the experiment on UO-31 renal it was 82.7%; in the experiment on TK-10 renal it was 47.2%; with A498 renal, 86.4%. The figures for the growth in the experiment on CCRF-CEM leukemia, in the experiment on MOLT-4 leukemia and in the experiment on SR leukemia were -15.8% (active), 41.8% and 12.6%, respectively.
For the compound `Nc1c(C(=O)Nc2ccccn2)sc2nc3c(cc12)CCCCCC3`, the growth in the experiment with SK-MEL-2 melanoma is 11.5%; with EKVX NSCLC it was 31.8%; in the experiment with SN12C renal, 39.2%; in the experiment with UO-31 renal it was 35.5%; in the experiment with TK-10 renal, 35.7%; with A498 renal, 15%. Also, the growth is 5.58% (active) in the experiment on CCRF-CEM leukemia, 16.3% with MOLT-4 leukemia and 7.99% (active) in the experiment with SR leukemia.
For the compound `O=C(C[n+]1cccc2cc(Cl)ccc21)c1ccc2c(c1)CCCC2`, the growth in the experiment with SK-MEL-2 melanoma was 28.3%; with EKVX NSCLC, 44.7%; in the experiment on SN12C renal, 10.1%; in the experiment with UO-31 renal, 91.4%; in the experiment with TK-10 renal, 62%; in the experiment on A498 renal it was 74%. Further, the results for the growth in the experiment with CCRF-CEM leukemia, with MOLT-4 leukemia and in the experiment on SR leukemia were 16%, 1.84% (active) and 19%, respectively.
For `N#Cc1c(-c2ccc(F)cc2)nc(N/N=C/c2cccc(O)c2)nc1N1CCOCC1`, the growth in the experiment on SK-MEL-2 melanoma is 85.9%; in the experiment on EKVX NSCLC, 86.9%; in the experiment on SN12C renal, 96.7%; in the experiment with UO-31 renal it was 45.3%; with TK-10 renal, 63.3%; with A498 renal, 78.7%. Also, the figures for the growth in the experiment with CCRF-CEM leukemia, in the experiment on MOLT-4 leukemia and in the experiment with SR leukemia were 56.4%, 40% and 2.93% (active), respectively.
Turning to `O=C(Nc1cccc(-c2cccc(F)c2)c1)C1CCN(Cc2cccc3cccnc23)CC1`, the growth in the experiment with SK-MEL-2 melanoma is 63.1%; in the experiment on EKVX NSCLC it was 68.4%; in the experiment with SN12C renal, 74.2%; in the experiment with UO-31 renal it was 35.8%; in the experiment with TK-10 renal it was 60.1%; with A498 renal, 55.3%. The growth in the experiment with CCRF-CEM leukemia was 57.2%; in the experiment with MOLT-4 leukemia, 17.6%; in the experiment on SR leukemia, -32.7% (active).
On to `Nc1c(C(=O)Nc2cccc3ccccc23)sc2nc3c(cc12)COCC3`, for which the growth in the experiment on SK-MEL-2 melanoma was 49.1%; in the experiment with EKVX NSCLC it was 85.1%; in the experiment on SN12C renal, 59.9%; in the experiment on UO-31 renal it was 77%; in the experiment on TK-10 renal, 96.4%; with A498 renal, 54.2%. For the same compound, the results for the growth in the experiment with CCRF-CEM leukemia, in the experiment on MOLT-4 leukemia and in the experiment with SR leukemia were 23.6%, 35% and 22.4%, respectively.
`C/C(=C\c1cnc(C)s1)[C@@H]1C[C@@H]2O[C@@H]2CCC[C@H](C)[C@H](O)[C@@H](C)C(=O)C(C)(C)[C@@H](O)CC(=O)O1`: the growth in the experiment on SK-MEL-2 melanoma was 27.5%; in the experiment on EKVX NSCLC, 44.4%; in the experiment on SN12C renal it was 54%; in the experiment on UO-31 renal it was 36.4%; in the experiment on TK-10 renal, 44.8%; in the experiment with A498 renal it was 4.95% (active). The growth with CCRF-CEM leukemia is 30.7%; in the experiment with MOLT-4 leukemia, 31.7%; in the experiment on SR leukemia, 30%.
In the case of `CN(C)CCCn1c2c(c3cc(-c4cccc(S(N)(=O)=O)c4)ccc3c1=O)C(=O)c1ccccc1-2`, the growth with SK-MEL-2 melanoma is 124%; in the experiment on EKVX NSCLC, 88.6%; in the experiment on SN12C renal, 78.3%; with UO-31 renal, 72.9%; with TK-10 renal it was 99.5%; in the experiment on A498 renal, 96.4%. The growth with CCRF-CEM leukemia is 18.8%; in the experiment with MOLT-4 leukemia, 8.99% (active); in the experiment on SR leukemia, -5.99% (active).
`CC(C)(C#N)c1cc(F)cc(C(=O)Nc2cc(Nc3ncccc3-c3ncnc4nc[nH]c34)ccc2F)c1`: the growth is -12.8% (active) in the experiment with SK-MEL-2 melanoma; 59.5% with EKVX NSCLC; 56.7% with SN12C renal; 12.8% in the experiment with UO-31 renal; 49% in the experiment on TK-10 renal; -4.87% (active) in the experiment with A498 renal. Besides, the growth was 38.9% with CCRF-CEM leukemia, 29.2% in the experiment with MOLT-4 leukemia and 35.5% in the experiment on SR leukemia.
For the compound `C#CCOC(=O)[C@]1(C)CCC[C@]2(C)[C@H]3C[C@H]4C(C(C)C)=C[C@]3(CC[C@H]21)[C@@H]1C(=O)CCC(=O)[C@@H]14`, the growth with SK-MEL-2 melanoma is 88.2%; in the experiment with EKVX NSCLC it was 76.1%; in the experiment with SN12C renal, 86.8%; in the experiment with UO-31 renal, 74.7%; with TK-10 renal, 90.7%; with A498 renal it was 66.5%. Moreover, the growth in the experiment on CCRF-CEM leukemia was 67.1%; with MOLT-4 leukemia, 73.5%; in the experiment with SR leukemia it was 64.9%.
As to `Cc1nccc2c3ccc(OCc4cn(-c5ccccc5)nn4)cc3n(CCCc3ccccc3)c12`, the growth in the experiment on SK-MEL-2 melanoma is 91.7%; in the experiment with EKVX NSCLC, 69.9%; in the experiment with SN12C renal, 75.6%; with UO-31 renal, 54.6%; in the experiment with TK-10 renal, 71.6%; in the experiment with A498 renal, 53.8%. Besides, the growth was 77.4% in the experiment on CCRF-CEM leukemia, 35.3% in the experiment with MOLT-4 leukemia and 33.5% with SR leukemia.

(Values after PubChem BioAssay (NCI).)
